The values below come from PubChem BioAssay.

Values joined by “and” are separate entries in the source; they are usually repeats but may differ in a detail not shown here. Identical values can stand only once. Inconclusive results are not listed. For some assays here: Potency and affinity values are given separately. Active and inactive are the calls of the source. Cut-off read from the data, not from the text of the source, unless noted: active = parasite load remaining mostly below about 12% (no sharp cut-off); inactive = mostly above about 10%.

The nature of test [1]: polyglutamine-triggered caspase-3 activation inhibitors, cell-based (AID 1583). The following applies: polyglutamine-induced caspase-3 activation, cell assay; stronger effect = higher value;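 tested at 10 µM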.
Test [2] is described as follows: suppressors of polyQ aggregation in yeast, 75Q-TubU reporter (AID 1593). To be noted: Yeast 75Q polyglutamine aggregation reporter.
Test [3] can be described thus: rescue of polyQ-huntingtin neuronal dysfunction in worms, whole organism, C. elegans mechanosensory neurons, N-terminal huntingtin (AID 1599). To be noted: touch response, stronger effect = higher value.
Test [4] in a line: inhibitors of mitochondrial cytochrome c release, biochemical, purified mitochondria (AID 1603).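 Note: mouse liver mitochondria challenged with calcium chloride; signal normalized to the plate average as 100%.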 To be noted: stronger effect = lower value.
Test [5] is described as follows: inhibitors of polyQ protein aggregation (AID 1604). To be noted: polyglutamine-induced protein aggregation inhibition assay; stronger effect = higher value; tested at 2.5 µM.
A short description of test [6]: enhancers of glutamate uptake in motor neurons, MN-1 cell line (AID 1612).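 Note: tested at 1 µM final; 0% = mean of DMSO vehicle wells on each plate; positive means more glutamate uptake than control and negative means less.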 To be noted: MN-1 motor neuron cells, stronger effect = higher value.
The nature of test [7]: reducers of polyQ inclusions in PC12 cells, cell-based, NGF-treated PC12, GFPQ80 (AID 1614).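 Note: lower means fewer inclusions and 0 means no inclusions at all.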 To be noted: PC12 NGF-treated GFP-polyQ80 inclusion reduction.
The nature of test [8]: suppressors of polyglutamine aggregation in yeast, 75Q-TubH (AID 1616). To be noted: S. cerevisiae 75Q-TubH polyglutamine aggregation suppression; stronger effect = higher value.
Test [9] in a line: liver-stage malaria parasite growth inhibition, primary screen, cell-based, HepG2, luciferase luminescence, HepG2 viability (AID 624349).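 Note: 100% = mean of DMSO negative control wells on the same plate.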 To be noted: P. berghei liver stage in HepG2, luciferase luminescence, concentration not given here; parasite load remaining: stronger effect = lower value; viability: measured here: HepG2 viability without parasites.
The nature of test [10]: differential killing of epithelial or mesenchymal cells, primary screen, imaging, PC-3E GFP, TEM4-18 mCherry, co-culture (AID 1345086;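 active = compounds killing one labelled cell type while sparing the other, by normalised counts and ratio limits, not self-fluorescent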;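 for all read-outs here: cells exposed to compound for 72 h before imaging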;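 for red/green cell ratio (normalised): normalised mesenchymal count divided by normalised epithelial count so high means epithelial killing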). The following applies: imaging cell counts, at 1 µM; for red/green cell ratio (normalised): actives lie on both sides, counts scaled to control wells, 1 = unselective.
A short description of test [11]: sensitizers of A549 cells to miR-34 induction, primary screen, imaging, A549 dox-inducible miR-34, nuclei and caspase counts (AID 1347080;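 active = compounds whose cell count with miR-34 switched on is under 0.7 times the count with it off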). The following applies: A549 miR-34 inducible, Hoechst nuclei count, 48 h.
The nature of test [12]: protection of motor neurons from glutamate death, cell-based, TUNEL DNA degradation staining, MNGlu (AID 1594; call rule not given here). To be noted: glutamate-induced death, at 1 µM, stronger effect = higher value.
The target in test [13] is Mitogen-activated protein kinase 7 (Homo sapiens) (UniProt Q13164). The test can be described thus: ERK5 transactivation activators in reporter cells, primary screen, cell-based, HTS (AID 1508626;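 active = luciferase signal above three times the same-plate solvent-only control wells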;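 note: luciferase driven by Gal4-ERK5 fusion binding five Gal4 sites before minimal TATA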). The following applies: HeLa Gal4-ERK5 transactivation, 18 h, at 5 µM, stronger effect = higher value.
Mitogen-activated protein kinase 7 (Homo sapiens), sequence (Q13164 whole entry, looked up, the tested form may be a part): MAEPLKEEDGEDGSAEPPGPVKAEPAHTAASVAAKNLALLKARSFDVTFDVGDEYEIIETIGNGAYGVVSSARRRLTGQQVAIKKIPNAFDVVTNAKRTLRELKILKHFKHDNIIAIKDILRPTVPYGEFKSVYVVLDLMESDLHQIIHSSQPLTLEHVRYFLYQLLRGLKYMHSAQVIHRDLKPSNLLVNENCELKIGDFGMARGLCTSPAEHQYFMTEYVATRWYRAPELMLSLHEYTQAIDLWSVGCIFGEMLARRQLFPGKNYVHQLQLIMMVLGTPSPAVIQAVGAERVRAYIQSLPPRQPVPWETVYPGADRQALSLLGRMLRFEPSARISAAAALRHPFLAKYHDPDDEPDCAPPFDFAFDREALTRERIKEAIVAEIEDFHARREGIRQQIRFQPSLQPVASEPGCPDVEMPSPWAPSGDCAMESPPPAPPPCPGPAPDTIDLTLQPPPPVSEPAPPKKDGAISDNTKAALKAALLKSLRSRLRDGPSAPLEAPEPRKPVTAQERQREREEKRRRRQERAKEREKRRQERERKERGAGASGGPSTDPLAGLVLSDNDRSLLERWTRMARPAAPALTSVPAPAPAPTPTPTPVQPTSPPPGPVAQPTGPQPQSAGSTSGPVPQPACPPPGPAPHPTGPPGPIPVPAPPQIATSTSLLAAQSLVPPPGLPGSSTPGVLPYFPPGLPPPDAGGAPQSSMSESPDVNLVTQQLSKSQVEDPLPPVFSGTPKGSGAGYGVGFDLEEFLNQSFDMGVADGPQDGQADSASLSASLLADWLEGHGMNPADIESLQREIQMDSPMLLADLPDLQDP
Test [14] has as its target NAD(+) hydrolase SARM1 (Homo sapiens) (UniProt Q6SZW1). Description: SARM1 TIR NADase inhibitors, cell lysate, NAD-Glo luminescence (AID 1508614;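 active = compound whose remaining NAD level is above about 45 nM, limit read from the data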;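 note: higher remaining NAD means stronger inhibition of SARM1 NADase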). To be noted: SAM-TIR HEK293T lysate NADase, at 1 µM, stronger effect = higher value.
[15] abbreviates: measured here: epithelial PC-3E GFP cell survival.
The mark [16] stands for this setting: measured here: mesenchymal TEM4-18 mCherry cell survival.
Setting [17] is: stronger effect = lower value, cell number ratio, induced over uninduced.
The mark [18] stands for this setting: measured here: relative caspase fold change +Dox/-Dox.
The mark [19] stands for this setting: measured here: total cells with miR-34 induction, stronger effect = lower value.
The mark [20] stands for this setting: measured here: total cells without miR-34 induction.

NAD(+) hydrolase SARM1 (Homo sapiens), sequence (Q6SZW1 whole entry, looked up): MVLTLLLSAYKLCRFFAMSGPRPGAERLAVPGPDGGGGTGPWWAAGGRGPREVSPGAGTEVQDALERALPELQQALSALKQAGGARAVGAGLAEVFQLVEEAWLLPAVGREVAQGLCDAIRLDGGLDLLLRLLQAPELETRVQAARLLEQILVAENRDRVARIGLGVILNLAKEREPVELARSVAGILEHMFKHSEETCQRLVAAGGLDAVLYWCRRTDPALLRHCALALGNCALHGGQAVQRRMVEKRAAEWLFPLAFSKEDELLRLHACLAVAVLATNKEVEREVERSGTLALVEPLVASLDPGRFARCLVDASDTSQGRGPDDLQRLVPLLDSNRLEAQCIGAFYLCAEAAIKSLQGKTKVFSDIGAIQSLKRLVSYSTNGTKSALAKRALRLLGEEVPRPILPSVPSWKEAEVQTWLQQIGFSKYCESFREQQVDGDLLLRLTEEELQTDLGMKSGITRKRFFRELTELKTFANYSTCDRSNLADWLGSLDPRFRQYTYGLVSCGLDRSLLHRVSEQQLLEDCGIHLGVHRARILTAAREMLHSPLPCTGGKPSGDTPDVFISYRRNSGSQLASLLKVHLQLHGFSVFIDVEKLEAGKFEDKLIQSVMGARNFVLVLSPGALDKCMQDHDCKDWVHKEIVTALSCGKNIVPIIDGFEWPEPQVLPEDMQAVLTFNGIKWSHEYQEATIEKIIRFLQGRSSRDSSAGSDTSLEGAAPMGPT

In the case of `CC(=O)OCC(=O)[C@@]12OC3(CCCC3)O[C@@H]1CC1C3CCC4=CC(=O)C=C[C@]4(C)[C@@]3(F)[C@@H](O)C[C@@]12C` (stereo partly specified), the inhibition (usually the change of the read-out against control, counted positive when it falls) in test [1] was determined as 11.1%. For the same compound, in test [2], the score was determined as 0.65. The rescue above control in [3] was -4.49. Further, in test [4], the cytochrome c release ratio is 0.91. This compound gave an inhibition of aggregation in test [5] of 31.4%. Besides, the glutamate uptake change in [6] stood at 27.2%. Moreover, the inclusion score in [7] was found to be 2. In addition, the aggregation suppression score in test [8] is 0.855. In addition, in [9], the parasite load remaining is 189% (inactive) and 59% (inactive). The viability (in general, a read-out of living cells in per cent, often relative to untreated cells) in test [9] is 84% and 96.4%. Moreover, in [10], the red/green cell ratio (normalised) was 1.04 (inactive). Also, the normalised cell number in test [10] (setting [15]) came out at 1.4; in test [10] (setting [16]), 1.46. Also, the fold change in test [11] (setting [17]) is 0.917 (inactive); in test [11] (setting [18]) it was 2.86. The cell count worked out at 7510 in test [11] (setting [19]) and 8190 in test [11] (setting [20]).

In [1], `C[C@]12C=CC(=O)C=C1CCC1C2[C@@H](O)C[C@@]2(C)C1CC[C@]2(O)C(=O)CO` (stereo partly specified) displayed an inhibition of 12%. Also, the score in [2] worked out at 1.21. In [12], the protection is 55% (active). In addition, in test [3], the rescue above control was found to be 1.9. The cytochrome c release ratio in test [4] was determined as 1.29. Further, the inhibition of aggregation in test [5] amounted to 70.5%. Moreover, the glutamate uptake change in test [6] was 9.97%. Also, the inclusion score in test [7] stood at 2. Further, the aggregation suppression score in test [8] worked out at 1.27. The parasite load remaining in test [9] is 115% (inactive) and 54.5% (inactive). In addition, in [9], the viability is 73.3% and 82.9%. The red/green cell ratio (normalised) in test [10] was 1.37 (inactive). Moreover, the normalised cell number in test [10] (setting [15]) was determined as 1.03; in test [10] (setting [16]), 1.41. The fold change is 0.848 (inactive) in test [11] (setting [17]) and 2.13 in [11] (setting [18]). Besides, the figures for the cell count in [11] (setting [19]) and in test [11] (setting [20]) were 6630 and 7820, respectively.

As for `CC(=O)Oc1c(C)c(C)c2c(c1C)CCC(C)(CCCC(C)CCCC(C)CCCC(C)C)O2` (stereo unspecified), the inhibition in [1] turned out to be 1.05%. In test [2], this compound registered a score of -0.71. In test [3], this compound had a rescue above control of 1.2. For the same compound, the cytochrome c release ratio in test [4] is 0.62. Also, the inhibition of aggregation in [5] worked out at 56.3%. Moreover, the glutamate uptake change in [6] amounted to 6.04%. The inclusion score in [7] was 2. In test [8], this compound gave an aggregation suppression score of 0.546. The parasite load remaining in [9] was 74.6% (inactive). Further, the viability in [9] was 96%. Moreover, the red/green cell ratio (normalised) in test [10] is 0.9 (inactive). Moreover, the normalised cell number in test [10] (setting [15]) is 0.92; in test [10] (setting [16]) it was 0.84. Moreover, the results for the fold change in test [11] (setting [17]) and in test [11] (setting [18]) were 0.901 (inactive) and 1.55, respectively. Moreover, the cell count in [11] (setting [19]) amounted to 11100; in test [11] (setting [20]) it was 12300. In addition, the luciferase signal in test [13] is 44 AU (inactive).

On to `FC(F)(F)COCC(F)(F)F`, for which the parasite load remaining in test [9] was 45.8% (inactive). For the same compound, the viability in [9] turned out to be 107%. The red/green cell ratio (normalised) in [10] is 0.7 (inactive). In addition, the figures for the normalised cell number in [10] (setting [15]) and in test [10] (setting [16]) were 1.25 and 0.88, respectively. The fold change is 0.879 (inactive) in [11] (setting [17]) and 0.825 in [11] (setting [18]). Further, the cell count is 10400 in test [11] (setting [19]) and 11900 in [11] (setting [20]). For the same compound, the remaining NAD in [14] is 10 nM (inactive). The luciferase signal in test [13] was 60 AU (inactive).

On to `CC(=O)Nc1ccc(S(=O)(=O)c2ccc(NC(C)=O)cc2)cc1`, for which the parasite load remaining in [9] is 52.4% (inactive). Also, the viability in test [9] came to 147%. In addition, in test [10], the red/green cell ratio (normalised) was 0.78 (inactive). Besides, the figures for the normalised cell number in test [10] (setting [15]) and in [10] (setting [16]) were 1.22 and 0.95, respectively. For the same compound, the fold change is 0.909 (inactive) in test [11] (setting [17]) and 4.36 in [11] (setting [18]). In addition, the cell count was found to be 10600 in test [11] (setting [19]) and 11700 in test [11] (setting [20]). The remaining NAD in test [14] was 25 nM (inactive). Also, in test [13], the luciferase signal was 44 AU (inactive).

As for `FC(F)(F)C(Cl)Br` (stereo unspecified), the parasite load remaining in test [9] was 24% (inactive). The viability in test [9] came to 94.8%. In test [10], the red/green cell ratio (normalised) is 0.84 (inactive). In addition, the normalised cell number in [10] (setting [15]) was 1.13; in [10] (setting [16]) it was 0.95. For the same compound, the fold change in test [11] (setting [17]) was 0.974 (inactive); in test [11] (setting [18]), 2.12. Further, the cell count in test [11] (setting [19]) is 12500; in test [11] (setting [20]), 12900. Moreover, in test [14], the remaining NAD is 10 nM (inactive). The luciferase signal in [13] was 40 AU (inactive).
